# Data reported in publication PMC5540273 (PLoS ONE, 2017).
# Key:
# Conditions in all cases: concentration: 1 μM,replicates: in singlicate; n = 1
# MAP3K15 = system: MAP3K15
# MAP3K1 = system: MAP3K1
# MAP3K2 = system: MAP3K2
# MAP3K3 = system: MAP3K3
# MAP3K4 = system: MAP3K4
# MAP4K2 = system: MAP4K2
# MAP4K3 = system: MAP4K3
# MAP4K4 = system: MAP4K4
# MAP4K5 = system: MAP4K5
# MAPKAPK2 = system: MAPKAPK2
# 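Also: KINOMEscan kinase panel screen.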
Structure (SMILES),%Inh (MAP3K15),%Inh (MAP3K1),%Inh (MAP3K2),%Inh (MAP3K3),%Inh (MAP3K4),%Inh (MAP4K2),%Inh (MAP4K3),%Inh (MAP4K4),%Inh (MAP4K5),%Inh (MAPKAPK2)
COc1cc2nccc(Nc3ccc(Oc4ccccc4)cc3)c2cc1OC.Cl [GI261656],0%,21%,0%,0%,0%,0%,0%,0%,0%,0%
OCCn1cc(-c2cnc3nnn(Cc4ccc5ncccc5c4)c3n2)cn1,0%,0%,0%,0%,0%,0%,0%,0%,0%,0%
CNC(=O)c1ccccc1Nc1nc(Nc2cccc(CS(C)(=O)=O)c2)ncc1C.O=CO [GSK1520489],9%,10%,94.4%,94%,85%,96.3%,91%,0%,4%,0%
CCOC(=O)N1CCC(n2cnc(-c3ccc(F)cc3)c2-c2ccnc(N)n2)CC1 [SB-219952],36%,29%,6%,11%,6%,0%,0%,9%,4%,24%
O=c1[nH]cc(-c2ccc(O)cc2)c2sc(-c3ccncc3)cc12 [GSK1033723],0%,13%,7%,0%,0%,0%,0%,0%,0%,0%
Cn1ccc2ncnc(Oc3ccc(NC(=O)Nc4cccc(C(F)(F)F)c4)c(F)c3)c21,0%,0%,0%,18%,13%,0%,20%,17%,40%,22%
FC(F)(F)c1cc(Br)cc(Nc2nccc(-c3cnn4ncccc34)n2)c1 [GW810578],0%,3%,14%,29%,15%,41%,7%,0%,18%,0%
Cn1ccc2ncnc(Oc3ccc(NC(=O)Nc4cnn(C(C)(C)C)c4)c(Cl)c3)c21,0%,7%,0%,9%,1%,4%,0%,52%,0%,7%
Cc1ccc(CC(=O)N2CCc3cc(-c4cn(C)c5ncnc(N)c45)ccc32)cc1 [GSK2634758],0%,10%,55%,22%,90.3%,3%,96.7%,0%,77%,6%
Cn1cc(-c2cccc3c(N)c(C(N)=O)nnc23)cn1,7%,29%,14%,30%,95%,0%,8%,22%,14%,0%
O=C(Nc1cccc(C(F)(F)F)c1)c1cccc(Oc2ccc3nccn3n2)c1,1%,21%,19%,0%,22%,0%,8%,14%,23%,0%
COC(=O)Nc1nc2cc(Oc3ccc(NC(=O)Nc4cc(C(F)(F)F)ccc4Cl)cc3)ccc2[nH]1.Cl [GW697465],0%,14%,0%,0%,1%,0%,0%,12%,23%,14%
Cn1ccc2ncnc(Oc3ccc(NC(=O)Nc4cncc(C(F)(F)F)c4)c(Cl)c3)c21,0%,0%,0%,0%,3%,0%,0%,0%,0%,0%
COc1cc2ncn(-c3cc(OCC4CCCCC4)c(C(N)=O)s3)c2cc1OC [GSK204559],0%,30%,0%,0%,0%,0%,0%,35%,38%,0%
CCCC(=O)Nc1n[nH]c2ncccc12 [SB-601436],29%,0%,5%,34%,11%,5%,0%,0%,0%,16%
Cc1ccc2c(-c3ccnc(Nc4ccc(C(F)(F)F)cc4)n3)cnn2n1 [GW819776],10%,0%,20%,0%,0%,0%,0%,0%,0%,0%
CC(C(=O)NC1CCN(c2ccnc(Nc3ccc(F)cc3)n2)C1)c1ccc(Cl)cc1 (centres unmarked) [GSK1379713],0%,0%,0%,0%,17%,0%,0%,12%,4%,26%
